PubChem BioAssay AID1159580 (chemical genetic matrix, 2015)
“And” between values parts separate entries of the source, which are not always exact repeats. Identical values can stand only once. The whole screen tested about 5,500 compounds, of which about 2,000 (36%) were called active. Inconclusive results (about 18%) are left out. Rule as the data show it: active = normalized growth mostly below about 0.91 (no sharp cut-off); inconclusive = no clear call, values can overlap the other calls; inactive = mostly above about 0.92. The list shows a part of the results.

Experiment: chemical genetic growth profiling, strain panel (AID 1159580);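 also: tested at 20 µM; growth read once vehicle control cultures reached saturation at 30 °C; 1 = growth at the plate median or of vehicle wells; lower values mean less growth of the strain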
Details: S. cerevisiae deletion strains, growth OD

Measured: normalized growth

C[n+]1cc2c3c(ccc2c2ccc4cc5c(cc4c21)OCO5)OCO3
active: locus YJR043C, strain POL32, hits give low values 0.0783 | locus YJR075W, strain HOC1, hits give low values 0.0715 and 0.0688 | locus YKL085W, strain MDH1 (second series), hits give low values 0.921 | locus YKL085W, strain MDH1, hits give low values 0.921 | locus YKL160W, strain elf1, hits give low values 0.548 | locus YKL190W, strain CNB1, hits give low values 0.0545 | locus YKR001C, strain vps1, hits give low values 0.0723 | locus YKR026C, strain gcn3, hits give low values 0.843 | locus YKR091W, strain srl3, hits give low values 0.914 | locus YLL001W, strain dnm1, hits give low values 0.639 | locus YLL026W, hits give low values 0.549 | locus YLL041C, strain sdh2, hits give low values 0.778 | locus YLR027C, strain aat2, hits give low values 0.379 | locus YLR039C, strain RIC1, hits give low values 0.101 | locus YLR058C, strain SHM2, hits give low values 0.0596 | locus YLR102C, strain apc9, hits give low values 0.0679 | locus YLR221C, strain rsa3, hits give low values 0.562 | locus YLR258W, strain gsy2, hits give low values 0.502 | locus YLR262C, strain YPT6 (second series), hits give low values 0.827 | locus YLR262C, strain YPT6, hits give low values 0.123 | locus YLR268W, strain sec22, hits give low values 0.0776 | locus YLR320W, strain mms22, hits give low values 0.375 | locus YLR330W, strain CHS5, hits give low values 0.0586 | locus YLR342W, strain FKS1 (second series), hits give low values 0.0743 | locus YLR342W, strain FKS1, hits give low values 0.349 | locus YLR357W, strain rsc2, hits give low values 0.844 | locus YLR370C, strain arc18, hits give low values 0.762 | locus YLR371W, strain rom2, hits give low values 0.0708 | locus YLR418C, strain cdc73, hits give low values 0.107 | locus YML016C, strain PPZ1, hits give low values 0.0598 | locus YML032C, strain rad52, hits give low values 0.0764 | locus YML120C, strain ndi1, hits give low values 0.582 | locus YML124C, strain tub3, hits give low values 0.0684 | locus YMR058W, strain fet3, hits give low values 0.592 | locus YMR078C, strain ctf18, hits give low values 0.0819 | locus YMR125W, strain sto1, hits give low values 0.462 | locus YMR129W, hits give low values 0.779 | locus YMR205C, strain PFK2, hits give low values 0.273 | locus YMR223W, strain ubp8, hits give low values 0.077 | locus YMR307W, strain GAS1, hits give low values 0.145 and 0.0622 | locus YNL067W, strain RPL9B, hits give low values 0.0573 | locus YNL071W, strain lat1, hits give low values 0.0942 | locus YNL175C, strain NOP13, hits give low values 0.0763 | locus YNL197C, strain WHI3, hits give low values 0.0898 | locus YNL209W, strain ssb2, hits give low values 0.623 | locus YNL224C, strain SQS1, hits give low values 0.0906 | locus YNL233W, strain BNI4, hits give low values 0.0657 | locus YNL248C, strain rpa49, hits give low values 0.688 | locus YNL250W, strain rad50, hits give low values 0.839 | locus YNL307C, strain MCK1, hits give low values 0.0755 | locus YNL322C, strain KRE1, hits give low values 0.0622 | locus YNR052C, strain pop2, hits give low values 0.085 | locus YOL006C, strain TOP1, hits give low values 0.135 | locus YOL147C, strain pex11, hits give low values 0.0667 | locus YOR001W, strain rrp6, hits give low values 0.823 | locus YOR061W, strain CKA2, hits give low values 0.0586 | locus YOR069W, strain VPS5, hits give low values 0.0593 | locus YOR070C, strain gyp1, hits give low values 0.413 | locus YOR080W, strain dia2, hits give low values 0.825 | locus YOR083W, strain WHI5 (second series), hits give low values 0.0851 | locus YOR083W, strain WHI5, hits give low values 0.475 | locus YOR106W, strain vam3, hits give low values 0.315 | locus YOR136W, strain idh2, hits give low values 0.0832 | locus YOR144C, strain elg1, hits give low values 0.0651 | locus YOR184W, strain ser1, hits give low values 0.0766 | locus YOR265W, strain rbl2, hits give low values 0.5 | locus YOR270C, strain vph1, hits give low values 0.38 | locus YOR290C, strain snf2, hits give low values 0.412 | locus YOR316C, strain cot1, hits give low values 0.0661 | locus YPL051W, strain arl3, hits give low values 0.512 | locus YPL055C, strain LGE1, hits give low values 0.0742 and 0.092 | locus YPL078C, strain atp4, hits give low values 0.538 | locus YPL106C, strain sse1, hits give low values 0.741 | locus YPL240C, strain hsp82, hits give low values 0.58 | locus YPR119W, strain clb2, hits give low values 0.07 | locus YPR163C, strain tif3, hits give low values 0.0761 | locus YPR167C, strain met16, hits give low values 0.0704 | strain wtn01, hits give low values 0.067
inactive: locus YJR066W, strain TOR1, hits give low values 0.931 | locus YKL009W, strain mrt4, hits give low values 0.922 | locus YKL068W, hits give low values 0.964 | locus YLR113W, strain HOG1, hits give low values 0.951 | locus YLR384C, strain iki3, hits give low values 0.97 | locus YMR231W, strain pep5, hits give low values 0.991 | locus YNL183C, strain NPR1, hits give low values 0.923 | locus YNL271C, strain bni1, hits give low values 0.92 | locus YNL298W, strain CLA4, hits give low values 0.951 | locus YNL322C, strain KRE1 (second series), hits give low values 1 | locus YNR049C, strain mso1, hits give low values 0.964 | locus YOL012C, strain htz1 0.232 | locus YOR231W, strain MKK1, hits give low values 0.96 | locus YPL256C, strain CLN2, hits give low values 0.969 | locus YPR141C, strain kar3, hits give low values 0.971
